Measurements reported in PubChem BioAssay AID1159580 (chemical genetic matrix, 2015).
Values joined by “and” are separate entries in the source; they are usually repeats but may differ in a detail not shown here. Equal values may be shown once. The whole screen tested about 5,500 compounds, of which about 2,000 (36%) were called active. Inconclusive results (about 18%) are left out. Cut-off read from the data, not from the text of the source: active = normalized growth mostly below about 0.91 (no sharp cut-off); inconclusive = no clear call, values can overlap the other calls; inactive = mostly above about 0.92. The list shows a part of the results.

Assay: chemical genetic growth profiling, strain panel (AID 1159580);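 note: tested at 20 µM; growth read once vehicle control cultures reached saturation at 30 °C; 1 = growth at the plate median or of vehicle wells; lower values mean less growth of the strain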
Conditions: S. cerevisiae deletion strains, growth OD

Measured: normalized growth

CC(C(=O)O)c1ccc(C(=O)c2cccs2)cc1 (configuration not stated)
inactive: locus YAL021C, strain ccr4, active compounds read low 1.02 | locus YAL026C, strain drs2, active compounds read low 1.01 | locus YAL030W, strain snc1, active compounds read low 1 | locus YBL061C, strain skt5, active compounds read low 1 | locus YBR009C, strain hhf1, active compounds read low 1.01 | locus YBR021W, strain FUR4, active compounds read low 0.987 | locus YBR023C, strain chs3, active compounds read low 0.995 | locus YBR171W, strain sec66, active compounds read low 0.985 | locus YBR229C, strain ROT2, active compounds read low 1.01 | locus YBR231C, strain swc5, active compounds read low 1 | locus YBR279W, strain paf1, active compounds read low 0.996 | locus YCL011C, strain gbp2, active compounds read low 1.01 | locus YCL016C, strain dcc1, active compounds read low 0.998 | locus YCL029C, strain bik1, active compounds read low 1.01 | locus YCL061C, strain MRC1, active compounds read low 1.01 | locus YCL069W, strain vba3, active compounds read low 0.997 | locus YCR088W, strain abp1, active compounds read low 0.996 | locus YDL005C, strain med2, active compounds read low 0.995 | locus YDL035C, strain GPR1, active compounds read low 1.01 | locus YDL040C, strain nat1, active compounds read low 0.998 | locus YDL074C, strain BRE1, active compounds read low 1 | locus YDL101C, strain DUN1, active compounds read low 1.01 | locus YDL134C, strain PPH21, active compounds read low 1 | locus YDL185W, strain tfp1, active compounds read low 0.999 | locus YDL192W, strain arf1, active compounds read low 1.01 | locus YDR001C, strain nth1, active compounds read low 0.993 | locus YDR069C, strain doa4, active compounds read low 0.994 | locus YDR101C, strain arx1, active compounds read low 1 | locus YDR137W, strain rgp1, active compounds read low 0.963 | locus YDR159W, strain sac3, active compounds read low 0.991 | locus YDR162C, strain NBP2, active compounds read low 1.01 | locus YDR195W, strain ref2 0.976 | locus YDR297W, strain sur2, active compounds read low 0.999 | locus YDR318W, strain mcm21, active compounds read low 1.02 | locus YDR334W, strain swr1, active compounds read low 0.989 | locus YDR335W, strain msn5, active compounds read low 1.01 | locus YDR388W, active compounds read low 1.02 | locus YDR392W, strain spt3, active compounds read low 1.03 | locus YDR502C, strain sam2, active compounds read low 1.03 | locus YEL003W, strain gim4, active compounds read low 0.987 | locus YEL037C, strain rad23, active compounds read low 1 | locus YEL061C, strain CIN8 (second series), active compounds read low 1 | locus YEL061C, strain CIN8, active compounds read low 1 | locus YER015W, strain faa2, active compounds read low 0.989 | locus YER016W, strain bim1, active compounds read low 1.02 | locus YER110C, active compounds read low 1.02 | locus YER111C, strain swi4, active compounds read low 0.985 | locus YER155C, strain BEM2 (second series), active compounds read low 1 | locus YER155C, strain BEM2, active compounds read low 0.992 | locus YER167W, strain BCK2, active compounds read low 1 | locus YFR010W, strain ubp6, active compounds read low 0.991 | locus YGL078C, strain dbp3, active compounds read low 1.01 | locus YGL086W, strain mad1, active compounds read low 1 | locus YGL167C, strain pmr1, active compounds read low 0.994 | locus YGL173C, strain kem1, active compounds read low 0.993 | locus YGL227W, strain vid30, active compounds read low 0.99 | locus YGL240W, strain doc1, active compounds read low 1 | locus YGL248W, strain PDE1, active compounds read low 1.01 | locus YGL253W, strain hxk2, active compounds read low 1.01 | locus YGR135W, strain pre9, active compounds read low 1.01 | locus YGR252W, strain gcn5, active compounds read low 1 | locus YHR013C, strain ard1, active compounds read low 0.989 | locus YHR027C, strain rpn1, active compounds read low 1.01 | locus YHR030C, strain SLT2, active compounds read low 0.998 and 1 | locus YHR079C, strain IRE1 (second series), active compounds read low 1.01 | locus YHR079C, strain IRE1, active compounds read low 0.999 | locus YHR094C, strain hxt1, active compounds read low 1.01 | locus YHR129C, strain ARP1, active compounds read low 1 | locus YHR142W, strain chs7, active compounds read low 0.995 | locus YHR200W, strain rpn10, active compounds read low 1.01 | locus YIL066C, strain RNR3, active compounds read low 1.01 | locus YIL073C, strain SPO22, active compounds read low 1.07 | locus YIL125W, strain kgd1, active compounds read low 1.01 | locus YIR030C, strain dcg1, active compounds read low 1.01 | locus YJL092W, strain hpr5, active compounds read low 0.996 | locus YJL095W, strain BCK1 (second series), active compounds read low 1 | locus YJL095W, strain BCK1, active compounds read low 1 and 0.971 | locus YJL115W, strain asf1, active compounds read low 0.995 | locus YJL129C, strain trk1, active compounds read low 0.982 | locus YJL134W, strain LCB3, active compounds read low 1 | locus YJL154C, strain vps35, active compounds read low 0.99 | locus YJL164C, strain tpk1, active compounds read low 1.03 | locus YJL166W, strain qcr8, active compounds read low 0.99 | locus YJL168C, strain set2, active compounds read low 1.01 | locus YJL187C, strain SWE1 (second series), active compounds read low 1.01 | locus YJR043C, strain POL32, active compounds read low 0.982 | locus YJR066W, strain TOR1, active compounds read low 0.952
